Test results as given in PubChem BioAssay AID493056 (National Center for Advancing Translational Sciences (NCATS), 2011).
Values joined by “and” are separate entries in the source; they are usually repeats but may differ in a detail not shown here. Identical values can stand only once. Screen size: about 360,000 compounds; about 2,400 (0.67%) were called active. No stated cut-off is given here; in the data, active means enhancement above about 30%; inactive means the rest. The list comes from a sample in which actives are over-represented; it also holds similar structures and randomly drawn compounds. Where a structure was tested more than once in an assay, its records may differ in their call.
Further: 0% is about no effect.

Each compound was assayed against Thyrotropin-releasing hormone receptor (Homo sapiens) (UniProt P34981) (assay: qHTS for Small Molecule Agonists and Allosteric Enhancers of Human TRH Receptor: Primary Screen for Enhancers). Conditions: TRHR cells, fluo-8 calcium fluorescence, EC20 TRH enhancement; at 2 µM; stronger effect = higher value.
Thyrotropin-releasing hormone receptor (Homo sapiens), sequence (P34981 whole entry, looked up): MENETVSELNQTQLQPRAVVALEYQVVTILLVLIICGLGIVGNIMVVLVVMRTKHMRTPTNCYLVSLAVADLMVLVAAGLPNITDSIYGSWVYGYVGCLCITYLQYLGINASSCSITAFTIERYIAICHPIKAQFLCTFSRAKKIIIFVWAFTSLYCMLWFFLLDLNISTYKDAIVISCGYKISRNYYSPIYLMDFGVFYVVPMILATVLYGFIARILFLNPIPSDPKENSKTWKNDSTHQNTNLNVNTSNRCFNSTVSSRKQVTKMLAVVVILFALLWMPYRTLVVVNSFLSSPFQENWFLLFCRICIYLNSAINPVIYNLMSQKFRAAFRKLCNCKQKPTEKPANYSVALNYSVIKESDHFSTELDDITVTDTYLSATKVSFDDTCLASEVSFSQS
In short: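 Enhancer read-out: after compound pinning and an initial kinetic agonist-mode read, an EC20 of TRH (10 nM final) was injected and fluo-8 calcium signal (Ex 480/Em 530) followed at 1 s/cycle for 100 cycles in TRHR-expressing cells.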
In the case of `CCOC(=O)c1ccc(-n2c(CCC(=O)O)ccc2-c2ccccc2)cc1`, the enhancement is reported as -12.3% (inactive) and 10.9% (inactive). For `Cc1ccccc1N1CCN(S(=O)(=O)c2ccc3ccccc3c2)CC1`, the enhancement was -5.29% (inactive). In the case of `CCS(=O)(=O)c1nc(S(=O)(=O)c2ccc(C)cc2)c(NCc2ccc(Cl)cc2)s1`, the enhancement is reported as 0.719% (inactive). In the case of `Cc1ccc(CCNC(=O)c2ccc3c(c2)N(Cc2cc(C)ccc2C)C(=O)c2ccccc2S3=O)cc1` (stereo not given), the enhancement is reported as 26.1% (inactive). In the case of `O=C(CSc1nccn1Cc1ccc(F)cc1)NCc1ccccc1`, the enhancement is reported as 1.55% (inactive). With `Cc1ccc(NC(=O)CCCn2c(=O)c3cccn3c3ccccc32)cc1Cl` the enhancement was 1.3% (inactive). In the case of `Cc1cccnc1CCNC(=O)C1CCC(=O)N(Cc2cccc(F)c2)C1` (stereo not given), the enhancement is reported as -0.481% (inactive). With `Cc1[nH]c2ccccc2c1C(=O)CN1CCCC(C)C1` (stereo not given) the enhancement was -2.86% (inactive). In the case of `O=C(CC1CCCCC1)NCc1ccco1`, the enhancement is reported as 14.2% (inactive). `Cc1ccc(C(=O)NC2CCN(C#N)CC2)cc1` was tested, and the enhancement was -0.515% (inactive). In the case of `Cc1cc(C)c2oc(C(=O)Nc3ccc(S(=O)(=O)N4CCCCCC4)cc3)cc(=O)c2c1`, the enhancement is reported as 48.6% (active). For `Cc1ccc(/C=C(\C#N)C(=O)Nc2cc(C)ccc2C)cc1`, the enhancement was -0.361% (inactive). In the case of `N#Cc1ccccc1Cn1cnc2nc3c(cc2c1=O)CCCC3`, the enhancement is reported as 2.65% (inactive). In the case of `COC(=O)c1ccc(CNC(=O)C2CCC(=O)N(Cc3cccc(F)c3)C2)cc1` (stereo not given), the enhancement is reported as -7.88% (inactive). With `COc1cccc(NC(=O)CN2C(=O)c3ccccc3Sc3ncccc32)c1` the enhancement was 2.38% (inactive). With `CC1CC(C)CN(C(=O)CCNC(=O)Cn2cnc3ccccc3c2=O)C1` (stereo not given) the enhancement was 2.77% (inactive). For `O=C(COC(=O)CCCSc1nc2ccccc2[nH]1)Nc1ccc(Oc2ccccc2)cc1`, the enhancement was 1.7% (inactive). For `Cc1nn(Cc2ccccc2)c(C)c1C(=O)N1CCN(CC(=O)Nc2ccccc2Cl)CC1`, the enhancement was 66.2% (active). With `COc1ccc(/C(O)=C2/C(=O)C(=O)N(CCCN(C)C)C2c2ccccc2)cc1OC` (stereo not given) the enhancement was 7.56% (inactive). In the case of `CCc1nn(CC(=O)N2CCN(c3cccc(C(F)(F)F)c3)CC2)c(=O)c2cc3occc3n12`, the enhancement is reported as 6.05% (inactive). For `COc1ccc2nc(SCC(=O)Nc3c(C)cc(C)cc3C)[nH]c2c1`, the enhancement was 0.227% (inactive). `NS(=O)(=O)c1cccc(NC(=O)CSc2nc3ccccc3n2-c2ccccc2)c1` was tested, and the enhancement was 41.7% (active). In the case of `CCc1cc2c(cc3c(=O)n(CC(=O)N4CCN(c5cc(Cl)ccc5C)CC4)nc(CC)n32)s1`, the enhancement is reported as -2.18% (inactive). In the case of `Cc1ccc(-c2cc(C(F)(F)F)c(C#N)c(SCC(=O)Nc3ccccc3)n2)cc1`, the enhancement is reported as 7.58% (inactive). For `Cc1cccc(NC(=O)CSc2nc3c([nH]c4ccccc43)c(=O)n2-c2cc(C)cc(C)c2)c1`, the enhancement was 1.49% (inactive). With `NC(N)=Nc1nc(-c2ccccc2)c2cc(Cl)ccc2n1` the enhancement was 48.4% (active). `COc1ccc(Cn2c(C(=O)O)c(CNCc3cccc(OC)c3)c3ccc(C)cc32)cc1` was tested, and the enhancement was 4.01% (inactive). `Cc1ccc(NC(=O)c2cn3c4c(ccc(Cl)c4c2=O)OC(C)C3)cc1C` (stereo not given) was tested, and the enhancement was 6.65% (inactive). In the case of `N#Cc1ncc(C(F)(F)F)cc1Oc1cccnc1`, the enhancement is reported as -3.06% (inactive). In the case of `Cc1cc(-c2ccccc2)n2nc(-c3ccccc3)cc2n1`, the enhancement is reported as 33% (active). For `CSCCC(C(=O)NC1=NCCS1)N1C(=O)c2ccccc2C1=O` (stereo not given), the enhancement was 33.2% (active). With `CCOC(=O)C1=C(O)/C(=C/c2cc(C)n(-c3ccccc3)c2C)N=C1C` the enhancement was 43.5% (active). In the case of `CCc1ccc(N2C(=O)CN(S(=O)(=O)CC)CC2(C)C(=O)NC2CCCCC2)cc1` (stereo not given), the enhancement is reported as -0.256% (inactive). For `O=C(CN1C(=O)c2cccc3cccc1c23)Nc1ccccc1`, the enhancement was 43.7% (active). For `COc1ccc(C(=O)N2CCC(c3nc4ccccc4o3)CC2)cc1`, the enhancement was 6.96% (inactive). `O=C(NCCc1csc(-c2ccc(C(F)(F)F)cc2)n1)C(=O)Nc1ccc(F)c(Cl)c1` was tested, and the enhancement was 0.606% (inactive). With `Cc1ccccc1OCc1nc2c3cnn(-c4ccccc4F)c3ncn2n1` the enhancement was 8.56% (inactive). `CCn1c(=O)c(=O)n(CC)c2cc(N3CCCCC3)c(NC(=O)c3ccc(Cl)cc3)cc21` was tested, and the enhancement was 4.4% (inactive). With `CCOc1ccc(CNC(=O)c2cc(=O)[nH]c3ccc(S(=O)(=O)N4CCCCC4)cc23)cc1` the enhancement was 5.17% (inactive). For `O=C(COC(=O)c1c2c(nc3ccccc13)CCCC2)c1ccc(Br)s1`, the enhancement was 35% (active). In the case of `CCc1ccc(NC(=O)N2CCN(C(=O)c3nsc4ccccc34)CC2)cc1`, the enhancement is reported as -4.71% (inactive). For `CCn1c(SCC(=O)Nc2nccs2)nnc1-c1ccco1`, the enhancement was 38% (active). With `O=C(c1ccccn1)c1ncc(C(F)(F)F)cc1Cl` the enhancement was 1.39% (inactive). `Cc1csc(CN(C)C(=O)CC2C(=O)NCCN2CC(C)(C)C)n1` (stereo not given) was tested, and the enhancement was 44.2% (active). For `Cc1nn(CC(=O)NCCc2ccccc2)c(=O)c2c1sc1ccccc12`, the enhancement was -4.11% (inactive). In the case of `CC(C)c1nnc(NC(=O)CCC(=O)N2CCN(c3cccc(Cl)c3)CC2)s1`, the enhancement is reported as 44.3% (active). `O=C(COC(=O)C12CC3CC(CC(C3)C1)C2)NCc1ccco1` was tested, and the enhancement was -2.58% (inactive) and 33.9% (active). With `CCOC(=O)c1[nH]c(C)c(C(=O)OCC(=O)N2c3ccccc3CC2C)c1C` (stereo not given) the enhancement was -0.269% (inactive). With `Cc1ccc(NC(=O)CN2c3ccccc3S(=O)(=O)c3ccccc32)cc1F` the enhancement was 10.5% (inactive). `Cc1csc(SCC(=O)Nc2sccc2C#N)n1` was tested, and the enhancement was -4.36% (inactive). With `Cc1ccc(-c2cnc(NCc3ccc(C(C)C)cc3)n2C)cc1` the enhancement was 2.38% (inactive). `O=C(C1CCN(C2CCN(Cc3cccc4c3OCO4)CC2)CC1)N1CCOCC1` was tested, and the enhancement was 2.59% (inactive). `O=C(NCCCNCc1ccccc1)c1ccc(/C=N/O)nc1` was tested, and the enhancement was 15.9% (inactive). `CSc1nnnn1-c1c(C)cc(C)cc1C` was tested, and the enhancement was 41.9% (active). `CC(Sc1nnc(CNC(=O)c2ccccc2F)n1C)C(=O)Nc1nccs1` (stereo not given) was tested, and the enhancement was -1.71% (inactive). For `COc1ccc(NC(=O)CSc2nc(NS(=O)(=O)c3ccc(C)cc3)cc(=O)[nH]2)cc1`, the enhancement was -7.18% (inactive). For `Clc1ccc(COn2c(-c3ccc(Cl)cc3Cl)nc3ncccc32)cc1`, the enhancement was -14.4% (inactive). `COC(=O)c1ccccc1NC(=O)c1ccc(C#N)cc1` was tested, and the enhancement was 6.65% (inactive). `Cc1nn(-c2nc(-c3ccccc3)cc(C(F)(F)F)n2)c(C)c1Cl` was tested, and the enhancement was -7.42% (inactive). In the case of `COc1ccc(C2(C)NC(=O)N(CC(=O)c3ccc4c(c3)OCO4)C2=O)cc1` (stereo not given), the enhancement is reported as 2.8% (inactive). For `Cc1cc2c(s1)c1cnn(Cc3cc(F)c(Cl)cc3Cl)c(=O)c1n2C`, the enhancement was -6.51% (inactive). For `COc1ccc(NC(=O)Cn2c(=O)n(CCC(C)C)c(=O)c3cccnc32)cc1Cl`, the enhancement was 5.35% (inactive). For `CCCN(CCC)CCCNC(=O)Cn1ncc2c3ccccc3n(Cc3ccccc3)c2c1=O`, the enhancement was 3.33% (inactive). With `CCOC(=O)C1CCN(C(=O)Nc2cccc(OC)c2)CC1` the enhancement was -1.73% (inactive). With `Cn1c(=O)c2c(ncn2CC(=O)Nc2cccc(C(F)(F)F)c2)n(C)c1=O` the enhancement was -2.46% (inactive). With `Cc1ccc(Cl)c(OCC(=O)NN2CCN(C)CC2)c1` the enhancement was 1.82% (inactive). For `COC(=O)/C(C#N)=C/c1occc1C`, the enhancement was 32.7% (active). In the case of `O=C(CSc1cn(CC(=O)N2CCOCC2)c2ccccc12)Nc1ccccc1`, the enhancement is reported as -5.59% (inactive). With `Cc1ccn2c(Nc3ccc4c(c3)OCCO4)c(-c3ccc(C)s3)nc2c1` the enhancement was -3.6% (inactive). For `Cc1ccc(C(=O)Nc2ccc(OCc3cc(=O)n4c5c(sc4n3)CCCC5)cc2)cc1`, the enhancement was -8.75% (inactive). In the case of `Cc1cccc(NC(=O)CSc2ncc(-c3ccccc3)[nH]2)c1C`, the enhancement is reported as -2.76% (inactive). With `CCN(CC)S(=O)(=O)N1CCC(C(=O)NC(C)CCc2ccccc2)CC1` (stereo not given) the enhancement was 5.01% (inactive). In the case of `COc1ccc2c(c1)C=C(C(=O)NCc1cc(Br)ccc1OC)CO2`, the enhancement is reported as -3.71% (inactive). With `CC12CCC(C(=O)N3CCN(c4ncccn4)CC3)(c3nc4ccccc4nc31)C2(C)C` (stereo not given) the enhancement was -2.73% (inactive). For `CC(=O)N1CCCc2cc(S(=O)(=O)N3CCC(C(=O)NCc4ccc(C)cc4)CC3)ccc21`, the enhancement was 4% (inactive). `CCOc1ccc(N/C=C/C(=O)c2cc(OC)c(OC)c(OC)c2)cc1` was tested, and the enhancement was 36% (active). `Cc1ccc(NNC(=O)c2cccs2)cc1Cl` was tested, and the enhancement was -3.86% (inactive). In the case of `CCOc1ccc(C(C)=O)cc1COC(=O)CNC(=O)c1cccs1`, the enhancement is reported as 34.6% (active). `S=C(Nc1ccc(Br)cc1Cl)NC1CCN(Cc2ccccc2)CC1` was tested, and the enhancement was 1.92% (inactive). With `O=C(CSc1ccc(-c2ccccn2)nn1)Nc1ccccc1` the enhancement was -3.04% (inactive). With `O=C(NCc1ccccc1)C1CCCN(S(=O)(=O)c2cccs2)C1` (stereo not given) the enhancement was 4.34% (inactive). In the case of `C/C(=N\NC(=O)Cc1ccccc1[N+](=O)[O-])c1cccnc1`, the enhancement is reported as 2.77% (inactive). For `C[C@H](NC(=O)NCCc1ccccc1)C(=O)O`, the enhancement was 33.9% (active). In the case of `CCN1CCN(Cc2c(O)ccc3oc(C)c(C(=O)Nc4ccc(C)cc4C)c23)CC1`, the enhancement is reported as 4.91% (inactive). With `COc1ccccc1Nc1c2c(nc3ccc(NC(=O)/C=C/c4cc(OC)c(OC)c(OC)c4)cc13)CCCC2` the enhancement was 0.792% (inactive). In the case of `COc1ccc(-c2ccc(=O)n(CC(=O)Nc3ccc(Br)cc3F)n2)cc1`, the enhancement is reported as 5.81% (inactive). With `COc1ccc(CNC(=O)C2=Cc3cccc(OC)c3OC2)cc1OC` the enhancement was -3.7% (inactive). In the case of `O=c1c(=O)n(Cc2c(F)cccc2Cl)ccn1Cc1ccccc1`, the enhancement is reported as 6.97% (inactive). `O=S(=O)(c1ccccc1)c1nc(-c2ccccc2F)oc1NCc1cccnc1` was tested, and the enhancement was 0.0883% (inactive). With `CCCC(=O)Nc1cc2nn(-c3ccccc3)nc2cc1C` the enhancement was -3.06% (inactive).
